Measured values from PubChem BioAssay (Tox21).
Values joined by “and” are separate entries in the source; they are usually repeats but may differ in a detail not shown here. Identical values can stand only once. Results filed as inconclusive are left out. A call without a number means that no potency is given here. More than one record can exist for a structure, and the calls need not agree. Active and inactive are the calls of the source. Unless noted, the call rests on the fitted dose curve; in most records, active means well fitted curve in the direction sought with a large enough effect in the repeat runs; inconclusive means weak or mixed curves; inactive means no such curve, though single readings can be large; an effect the other way counts as inactive or inconclusive. Residues, ends and D or L forms follow the SMILES beside them.

Assays:
[1] = qHTS assay to identify small molecule antagonists of the estrogen related receptor (ERR) signaling pathway from Tox21 library - cell viability counter screen (AID 1224834); further: nearly all actives have a fitted effect of over 30% in size; further: potency means the concentration at half of the fitted maximal effect
Procedure, shortened: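 ERR cells, 2,000/well; 6 h settle at 37 C/5% CO2; pin-tool compound transfer in DMSO; 17.5 h at 37 C; CellTiter-Fluor, 30 min; fluorescence intensity.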

[2] = biological target: Luciferin 4-monooxygenase (Photinus pyralis) (UniProt P08659); assay: qHTS assay to identify small molecule inhibitors of firefly luciferase (AID 1224835); further: nearly all actives have a fitted effect of over 25% in size; further: potency means the concentration at half of the fitted maximal effect
Sequence of Luciferin 4-monooxygenase (Photinus pyralis) (P08659 whole entry, looked up): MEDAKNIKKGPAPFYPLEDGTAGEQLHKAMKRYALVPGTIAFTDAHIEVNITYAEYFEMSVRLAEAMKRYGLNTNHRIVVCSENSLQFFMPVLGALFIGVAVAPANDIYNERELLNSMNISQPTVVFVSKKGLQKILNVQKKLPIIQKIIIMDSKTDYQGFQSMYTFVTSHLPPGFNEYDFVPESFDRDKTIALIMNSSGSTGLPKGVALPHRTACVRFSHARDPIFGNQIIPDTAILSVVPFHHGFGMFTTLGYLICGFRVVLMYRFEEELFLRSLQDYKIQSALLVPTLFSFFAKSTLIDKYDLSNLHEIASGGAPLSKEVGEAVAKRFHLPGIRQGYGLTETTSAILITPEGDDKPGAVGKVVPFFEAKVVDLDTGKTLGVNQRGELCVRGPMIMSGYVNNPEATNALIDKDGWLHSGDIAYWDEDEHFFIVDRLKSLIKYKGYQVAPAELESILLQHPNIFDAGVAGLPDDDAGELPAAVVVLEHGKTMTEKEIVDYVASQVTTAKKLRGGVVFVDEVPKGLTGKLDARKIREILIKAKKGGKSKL
Procedure, shortened: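 Biochemical qHTS: compounds run as interplate titrations against purified firefly enzyme, with D-luciferin and ATP each at its KM concentration. Light output recorded by CCD imaging.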

[3] = qHTS assay to identify small molecule agonists of the constitutive androstane receptor (CAR) signaling pathway - cell viability counter screen (AID 1224836); further: series mostly up to about 92 µM; nearly all actives have a fitted effect of over 45% in size
Procedure, shortened: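 HepG2 cells stably carrying hCAR and a CYP2B6-2.2kb reporter; 15-concentration compounds plus PK11195 (final 0.75 uM), 23 hr at 37 C/5% CO2. Viability read by CellTiter-Fluor fluorescence.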

[4] = qHTS assay to identify small molecule antagonists of the constitutive androstane receptor (CAR) signaling pathway - cell viability counter screen (AID 1224837); further: series mostly up to about 92 µM; nearly all actives have a fitted effect of over 45% in size
Procedure, shortened: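 Viability was measured with CellTiter-Fluor in a HepG2 line carrying stably transfected hCAR and a CYP2B6-2.2kb construct. Cells were exposed for 23 hr at 37 C to 15 compound concentrations with 50 nM CITCO as agonist.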

[5] = biological target: Nuclear receptor subfamily 1 group I member 3 (Homo sapiens) (UniProt Q14994); assay: qHTS assay to identify small molecule antagonists of the constitutive androstane receptor (CAR) signaling pathway (AID 1224838);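 further: HepG2 cells stably expressing hCAR with CYP2B6 luciferase reporter stimulated by CITCO; nearly all actives have a fitted effect of over 40% in size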; further: potency means the concentration at half of the fitted maximal effect
Sequence of Nuclear receptor subfamily 1 group I member 3 (Homo sapiens) (Q14994 whole entry, looked up): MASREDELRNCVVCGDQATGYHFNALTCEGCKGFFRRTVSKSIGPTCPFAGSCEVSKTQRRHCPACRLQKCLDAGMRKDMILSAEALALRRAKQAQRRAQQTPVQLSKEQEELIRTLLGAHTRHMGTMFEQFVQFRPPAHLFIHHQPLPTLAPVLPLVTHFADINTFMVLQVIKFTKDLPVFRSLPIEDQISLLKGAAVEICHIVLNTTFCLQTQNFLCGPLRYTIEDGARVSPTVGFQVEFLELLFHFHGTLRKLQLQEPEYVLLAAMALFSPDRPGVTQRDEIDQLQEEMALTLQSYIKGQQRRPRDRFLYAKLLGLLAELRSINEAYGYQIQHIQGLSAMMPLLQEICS
Procedure, shortened: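 Antagonist mode used CITCO at a final 50 nM to activate CAR in human hepatoma HepG2 cells carrying stable hCAR and a 2.2 kb CYP2B6 promoter-luciferase construct. Compounds were tested at 15 concentrations over 24 h, with luminescence as the end point.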

[6] = biological target: Nuclear receptor subfamily 1 group I member 3 (Homo sapiens) (UniProt Q14994); assay: qHTS assay to identify small molecule agonists of the constitutive androstane receptor (CAR) signaling pathway (AID 1224839); further: nearly all actives have a fitted effect of over 15% in size; further: potency means the concentration at half of the fitted maximal effect
Procedure, shortened: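 HepG2 cells stably co-transfected with hCAR and a CYP2B6-2.2kb luciferase reporter; compounds at 15 concentrations with 0.75 uM PK11195 present. After 24 hr at 37 C, luciferase read by ONE-Glo luminescence.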

[7] = qHTS assay to identify small molecule antagonists of the estrogen related receptor signaling pathway with the pleiotropic PPARgamma coactivator (PGC) from Tox21 10K library - cell viability counter screen (AID 1224840; active means well fitted cell-killing curve with a large enough effect in the repeat runs, not every such curve was filed as active; further: nearly all actives have a fitted effect of over 40% in size; further: potency means the concentration at half of the fitted maximal effect)
Procedure, shortened: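 Multiplexed viability counter screen in the PGC/ERR cell line: cells treated with DMSO-dissolved compounds for 17.5 hours at 37 C, then viability measured as CellTiter-Fluor fluorescence.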

[8] = qHTS assay to identify small molecule antagonists of the estrogen related receptor signaling pathway with the pleiotropic PPARgamma coactivator (PGC) from Tox21 10K library (AID 1224841; call rule not given here; further: actives are mostly falling curves and most rising ones were filed inactive; nearly all actives have a fitted effect of over 50% in size; further: potency means the concentration at half of the fitted maximal effect)
Procedure, shortened: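 Steps: plate 2,000 PGC/ERR cells per well; incubate 6 h at 37 C with 5% CO2; transfer compounds from DMSO stocks by pin tool; incubate 18 h at 37 C; add One-Glo; measure luminescence 30 min later.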

[9] = qHTS assay to identify small molecule agonists of the estrogen related receptor signaling pathway with the pleiotropic PPARgamma coactivator (PGC) from Tox21 10K library (AID 1224842); further: nearly all actives have a fitted effect of over 15% in size
Procedure, shortened: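 PGC/ERR reporter cell line, 2,000 cells per well, incubated 6 h at 37 C before 23 nL compound in DMSO was added. After 18 h at 37 C, One-Glo luminescence read following 30 min at room temperature.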

Row | Compound | Potency [1] | Potency [2] | Potency [3] | Potency [4] | Potency [5] | Potency [6] | Potency [7] | Potency [8] | Potency [9]
1 | O=C1NC(=O)c2ccccc21 | inactive | inactive | inactive | inactive | inactive | inactive | inactive | – | –
2 | Cc1cc(=O)[nH]c(=S)[nH]1 | inactive | inactive | inactive | inactive | inactive | inactive | inactive | – | –
3 | NC(N)=NC(=O)c1nc(Cl)c(N)nc1N | inactive | inactive | inactive | inactive | 61.5 µM (active) and 50.4 µM (active) and inactive | inactive | inactive | – | –
4 | CCCCOC(=O)CC(CC(=O)OCCCC)(OC(C)=O)C(=O)OCCCC | inactive | inactive | inactive | inactive | inactive | 17.4 µM (active) and 27.3 µM (active) | inactive | inactive and 24.6 µM (active) | inactive
5 | O=C(O)CCCCCCCC(=O)O | inactive | inactive | inactive | inactive | inactive | inactive | inactive | – | –
6 | CCCC(O)C(CC)CO (stereo not given) | inactive | inactive | inactive | inactive | – | – | inactive | – | –
7 | CCCNC(=O)NS(=O)(=O)c1ccc(Cl)cc1 | inactive | inactive | inactive | inactive | – | – | inactive | – | –
8 | O=C(O)c1cccc([N+](=O)[O-])c1 | inactive | inactive | inactive | inactive | – | – | inactive | – | –
9 | Nc1ccn([C@H]2CC[C@@H](CO)O2)c(=O)n1 | inactive | inactive | inactive | inactive | – | – | inactive | – | –
10 | O=C(O)c1cccnc1 | inactive | – | inactive | inactive | inactive | inactive | inactive | – | –
11 | Nc1ccc(S(=O)(=O)c2ccc(N)cc2)cc1 | inactive | inactive | inactive | inactive | – | – | inactive | – | –
12 | Cn1c(=O)c2[nH]cnc2n(C)c1=O | inactive | inactive | inactive | inactive | – | – | inactive | – | –
13 | OC(Cn1cncn1)(Cn1cncn1)c1ccc(F)cc1F | inactive | inactive | inactive | inactive | – | – | inactive | inactive | –
14 | Cn1cc[nH]c1=S | inactive | inactive | inactive | inactive | – | inactive | inactive | – | –
15 | Cc1cn([C@H]2C[C@H](N=[N+]=[N-])[C@@H](CO)O2)c(=O)[nH]c1=O | inactive | inactive | inactive | inactive | – | – | inactive | inactive | inactive
16 | NNC(=O)c1ccncc1 | inactive | inactive | inactive | inactive | inactive | inactive | inactive | inactive | inactive
17 | COc1c2occc2cc2ccc(=O)oc12 | inactive | – | inactive | inactive | – | – | inactive | – | –
18 | O=NO | inactive | – | inactive | inactive | inactive | inactive | inactive | – | –
19 | O=C(O)CCCCC(=O)O | inactive | inactive | inactive | inactive | – | – | inactive | – | –
20 | CC(=O)OCC(COC(C)=O)OC(C)=O | inactive | inactive | inactive | inactive | – | – | inactive | inactive | inactive
21 | O=C(O)C(=O)O | inactive | inactive | inactive | inactive | – | – | inactive | – | –

Row | Compound | Potency [1] | Potency [2] | Potency [3] | Potency [4] | Potency [5] | Potency [6] | Potency [7] | Potency [8] | Potency [9]
22 | NS(=O)(=O)c1cc(C(=O)O)c(NCc2ccco2)cc1Cl | inactive | inactive | inactive | inactive | – | – | inactive | inactive | inactive
23 | O=C(c1ccccc1)c1ccccc1 | inactive | – | inactive | inactive | – | – | inactive | – | –
24 | CCCN(CCC)S(=O)(=O)c1ccc(C(=O)O)cc1 | inactive | inactive | inactive | inactive | – | – | inactive | inactive | inactive
25 | O=S(=O)(O)NC1CCCCC1 | inactive | – | inactive | inactive | inactive | inactive | inactive | – | –
26 | COC(=O)[C@H](Cc1ccccc1)NC(=O)[C@@H](N)CC(=O)O (H-Asp-Phe-OMe) | inactive | inactive | inactive | inactive | – | – | inactive | – | –
27 | OCCc1ccccc1 | inactive | inactive | inactive | inactive | – | – | inactive | – | –
28 | O=C(c1ccccc1)C(O)c1ccccc1 (stereo not given) | inactive | inactive | inactive | inactive | inactive | – | inactive | – | –
29 | CCCC(CCC)C(=O)O | inactive | inactive | inactive | inactive | – | – | inactive | – | –
30 | Nc1ccc(O)c(C(=O)O)c1 | inactive | – | inactive | inactive | inactive | inactive | inactive | inactive | inactive
31 | N=C(N)c1ccc(OCCCCCOc2ccc(C(=N)N)cc2)cc1 | inactive | inactive | inactive | – | – | – | inactive | – | –
32 | c1ccc2[nH]ccc2c1 | 26.9 µM (active) and inactive | inactive | – | – | – | – | 8.49 µM (active) and inactive | 2.69 µM (active) and inactive | inactive
33 | Nc1ccc(S(=O)(=O)Nc2nccs2)cc1 | inactive | inactive | inactive | inactive | – | – | inactive | inactive | inactive
34 | NC(=O)c1ccccc1O | inactive | inactive | inactive | inactive | – | – | inactive | – | –
35 | O=C(O)CS | inactive | inactive | inactive | inactive | – | – | inactive | – | –
36 | O=C(O)c1cc(N=Nc2ccc(S(=O)(=O)Nc3ccccn3)cc2)ccc1O | 27.4 µM (active) and 27.3 µM (active) and 23.7 µM (active) | 71.3 µM (active) and inactive | – | – | – | – | 30.7 µM (active) and inactive | – | –
37 | CC(O)CO (stereo not given) | inactive | inactive | inactive | inactive | – | – | inactive | inactive | inactive
38 | CNC[C@H](O)c1cccc(O)c1 | inactive | – | inactive | inactive | inactive | inactive | inactive | – | –
39 | Cc1ccc(C)c(OCCCC(C)(C)C(=O)O)c1 | inactive | inactive | inactive | inactive | – | – | inactive | – | –
40 | Cc1ccc(O)cc1 | inactive | inactive | – | – | – | – | inactive | – | –
41 | CCOc1ccc(NC(=O)CC(C)O)cc1 (stereo not given) | inactive | inactive | inactive | inactive | – | – | inactive | – | –
42 | O=C(O)/C=C\C(=O)O | – | inactive | inactive | inactive | inactive | – | – | – | –
